PubChem BioAssay AID1159580 (chemical genetic matrix, 2015)
About 2,000 (36%) of roughly 5,500 compounds were called active. Roughly 18% stayed inconclusive and do not appear here. Rule as the data show it: active = normalized growth mostly below about 0.91 (no sharp cut-off); inconclusive = no clear call, values can overlap the other calls; inactive = mostly above about 0.92. This is one part of the list.

Test: chemical genetic growth profiling, strain panel (AID 1159580);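 also: tested at 20 µM; growth read once vehicle control cultures reached saturation at 30 °C; 1 = growth at the plate median or of vehicle wells; lower values mean less growth of the strain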
Conditions: S. cerevisiae deletion strains, growth OD

Measured: normalized growth

N[C@H](CCCCCP(=O)(O)O)C(=O)O
inactive: locus YAL013W, strain DEP1, stronger effect = lower value 0.989 | locus YAL040C, strain CLN3, stronger effect = lower value 1.06 | locus YCL061C, strain MRC1 (second series), stronger effect = lower value 1.01 | locus YER002W, strain NOP16, stronger effect = lower value 1 | locus YGR078C, strain PAC10, stronger effect = lower value 1 | locus YJR075W, strain HOC1, stronger effect = lower value 1.01 | locus YMR263W, strain SAP30, stronger effect = lower value 1.01 | locus YNL128W, strain TEP1, stronger effect = lower value 0.987 | locus YNL153C, strain GIM3, stronger effect = lower value 1.02 | locus YNL175C, strain NOP13, stronger effect = lower value 0.994 | locus YNL197C, strain WHI3, stronger effect = lower value 0.968 | locus YNL224C, strain SQS1, stronger effect = lower value 1 | locus YOR083W, strain WHI5 (second series), stronger effect = lower value 0.964 | locus YPL055C, strain LGE1, stronger effect = lower value 0.997 | locus YPL241C, strain CIN2, stronger effect = lower value 1
